HP1b chromo inh – HTS for Inhibitors of HP1-beta Chromodomain Interactions with Methylated Histone Tails; AID 540317, 2011; AlphaScreen HP1-beta / biotin-H3K9me3 peptide binding; actives 0.56% (n = 390,000); Potency, µM (highest dose often 114 µM), hits mostly inhibitors; also: nearly all actives have a fitted effect of over 70% in size
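Compound inhibition of the preformed complex between 50 nM HP1-beta and 50 nM biotinylated H3K9me3 peptide was read by AlphaScreen. Buffer was PBS pH 7.4 with 0.01% Tween-20. Incubations ran 30 min at room temperature, with 10 ug/mL donor/acceptor beads.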
JMJD2A Tudor inh – qHTS Assay for Inhibitors of JMJD2A-Tudor Domain; actives 4.4% (n = 390,000); Lysine-specific demethylase 4A (Homo sapiens), O75164; AlphaScreen JMJD2A-Tudor / H3K4me3 peptide binding; Potency, µM (highest dose often 114 µM), usual class: inhibitors; also: nearly all actives have a fitted effect of over 50% in size
Target sequence (O75164 whole entry, looked up, the tested form may be a part): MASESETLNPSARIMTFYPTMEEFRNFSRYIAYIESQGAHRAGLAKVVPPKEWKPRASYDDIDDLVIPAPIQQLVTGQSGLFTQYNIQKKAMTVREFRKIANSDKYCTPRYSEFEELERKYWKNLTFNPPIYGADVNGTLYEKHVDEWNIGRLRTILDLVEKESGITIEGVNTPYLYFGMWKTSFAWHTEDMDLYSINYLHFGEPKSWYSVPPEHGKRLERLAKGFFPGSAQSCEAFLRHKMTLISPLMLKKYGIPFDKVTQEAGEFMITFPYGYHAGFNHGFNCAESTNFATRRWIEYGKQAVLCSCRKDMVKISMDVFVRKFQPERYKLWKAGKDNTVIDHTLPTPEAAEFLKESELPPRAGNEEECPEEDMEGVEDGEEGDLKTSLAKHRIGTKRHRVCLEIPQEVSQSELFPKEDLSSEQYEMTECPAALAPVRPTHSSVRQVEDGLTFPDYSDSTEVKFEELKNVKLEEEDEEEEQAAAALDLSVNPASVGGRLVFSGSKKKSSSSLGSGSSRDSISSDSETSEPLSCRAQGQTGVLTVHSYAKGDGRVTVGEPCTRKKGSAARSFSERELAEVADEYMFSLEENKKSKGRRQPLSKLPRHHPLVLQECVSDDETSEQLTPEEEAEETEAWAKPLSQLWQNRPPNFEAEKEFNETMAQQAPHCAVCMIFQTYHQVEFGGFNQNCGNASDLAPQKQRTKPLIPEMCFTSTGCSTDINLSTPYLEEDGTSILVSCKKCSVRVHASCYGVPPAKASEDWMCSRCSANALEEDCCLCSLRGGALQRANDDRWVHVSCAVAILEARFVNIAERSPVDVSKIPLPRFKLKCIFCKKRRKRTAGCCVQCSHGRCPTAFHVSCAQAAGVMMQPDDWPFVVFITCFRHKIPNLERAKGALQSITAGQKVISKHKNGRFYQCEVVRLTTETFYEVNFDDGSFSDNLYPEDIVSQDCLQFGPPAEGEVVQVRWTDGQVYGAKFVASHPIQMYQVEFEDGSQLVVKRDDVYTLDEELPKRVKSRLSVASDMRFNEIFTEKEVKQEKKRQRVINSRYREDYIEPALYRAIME
G9a block – qHTS Assay for Inhibitors of Histone Lysine Methyltransferase G9a; actives 8.8% (n = 350,000); Histone-lysine N-methyltransferase EHMT2 (Homo sapiens), Q96KQ7; AID 504332, 2011; G9a H3K9 monomethylation, AlphaScreen, 2 h; Potency, µM (series often up to 102 µM), actives largely listed as inhibitors; also: nearly all actives have a fitted effect of over 75% in size
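G9a (20 nM) preincubated 15 min RT with compounds, then 500 nM biotinylated H3K9 peptide and 20 uM SAM added; 2 h RT reaction. Monomethyl-H3K9 product detected by AlphaScreen with anti-H3K9me1 antibody, streptavidin donor and anti-rabbit IgG acceptor beads.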
PI5P4K alpha inh – qHTS for Inhibitors of phosphatidylinositol 5-phosphate 4-kinase (PI5P4K); Phosphatidylinositol 5-phosphate 4-kinase type-2 alpha (Homo sapiens), P48426; PI5P4Kalpha enzyme, ADP-Glo luminescence, 60 min; hits give low values; max response, %; actives 1.2% (n = 330,000); AID 652105, 2013; active = max response of -50% or lower; inconclusive = between -30% and -50%; inactive = -30% or higher; also: value at the top dose of about 77 µM
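PI5P4Kalpha ADP-Glo assay; 5 microM ATP final; 60 min RT reaction; HEPES pH 7.4/EGTA/CHAPS, 5% DMSO; controls lacking substrate or enzyme; luminescent end-point.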
BAZ2B block – qHTS Assay for Inhibitors of BAZ2B; Potency, µM (titrated, usually from 114 µM), usual class: inhibitors; Bromodomain adjacent to zinc finger domain protein 2B (Homo sapiens), Q9UIF8; AID 504333, 2011; actives 4.4% (n = 360,000); AlphaScreen BAZ2B-H3K14Ac peptide displacement; also: nearly all actives have a fitted effect of over 60% in size
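AlphaScreen luminescence quantifies BAZ2B engagement of H3K14Ac peptide; the protein and biotinylated peptide are both at 50 nM final, buffer PBS pH 7.4 with 0.01% Tween-20, all steps at room temperature.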
L3MBTL1 inh – qHTS Assay for the Inhibitors of L3MBTL1; AlphaScreen L3MBTL1–H3K9me1 peptide binding; Potency, µM (top dose mostly 57.1 µM), most hits filed as inhibitors; actives 0.66% (n = 230,000); AID 485360, 2010; also: nearly all actives have a fitted effect of over 60% in size
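Read-out is AlphaScreen signal from streptavidin donor and nickel chelate acceptor beads (10 ug/mL final each) bridging L3MBTL1 (50 nM) and biotinylated K9-monomethylated H3(1-15) peptide (75 nM), after 30 min compound exposure at room temperature.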
Hits are given with their value; n = inactive; u = inconclusive; x = not tested or not shown; [ ] = dose if it differs, or a comment. The list is not random: actives were taken first. Their share in the collection is about 11%. Unless noted, calls follow the shape of the dose curve; as a rule, active = well fitted inhibition curve with a large enough effect; inconclusive = small, poorly fitted or top-dose-only effect; inactive = no such curve, though single readings can be large or run the other way.

SMILES	HP1b chromo inh	JMJD2A Tudor inh	G9a block	PI5P4K alpha inh	BAZ2B block	L3MBTL1 inh
Cc1ccc(NC(=O)CN2C(=O)CCc3cc(S(=O)(=O)N4CCOCC4)ccc32)c(C)c1	n	n	n[12.7 µM]	x	n	x
CCS(=O)(=O)c1ncc(N(Cc2ccco2)Cc2sccc2C)c(C(=O)Nc2ccc(C)cc2C)n1	n	n	n	x	n	x
CCn1c(C)nc2cc(C(=O)N/N=C/c3cccc(OC)c3O)ccc21	n	u	79µM	n	n	n
Cc1[nH]c2ccccc2c1C1N2CC3(C)CN1CC(C)(C2)C3=O (configuration not stated)	n	n	n	x	n	x
COc1ccccc1Nc1nc(N)nc(CN2CC(C)CC(C)C2)n1 (configuration not stated)	n	n	10µM	n	u	x
CC(C)c1nn2c(=O)cc(COC(=O)c3ccccc3NC(=O)c3cccs3)nc2s1	n	n	n[12.7 µM]	x	n	x
Oc1ccc(-c2cn3ccccc3n2)cc1O	u	25.1µM	2µM	n	79.4µM	x
CC(=O)N/N=C/c1c(C)[nH]n(-c2ccccc2)c1=O	n	50µM	n	n	79µM	x
COc1ccccc1CNC(=O)COCc1cc(-c2ccc3c(c2)OCO3)on1	n	n	n	x	n	x
COc1ccc(C2/C(=C(/O)c3ccc(C)cc3)C(=O)C(=O)N2C)cc1 (configuration not stated)	n	n	u	n	n	n
COc1ccc(N2C(=O)CSC23C(=O)N(CC(=O)NCCc2ccccc2)c2ccccc23)cc1 (configuration not stated)	n	n	n	x	n	x
COCCn1nnnc1CN1CCC(C)CC1	n	n	n	n	n	n
COc1ccc(C)cc1NC(=O)NCCn1nnc2cc(S(=O)(=O)N(C)C)ccc21	n	n	n	x	n	x
Cc1ccccc1-c1nc(CS(=O)(=O)CC(=O)NCCCc2ccccc2)c(C)o1	n	n	n	x	n	x
CCn1c(SCC(=O)Nc2ccc3c(c2)c2ccccc2n3CC)nnc1-c1ccco1	16µM	28µM	n[12.7 µM]	x	n	n
CCOC(=O)C1=C(C)N=c2s/c(=C\c3ccc(C(=O)O)cc3)c(=O)n2C1c1ccc(OC)cc1OC (configuration not stated)	n	n	x	n	x	x
[O-][n+]1c2c(c3c4non(O)c4ccc31)CCCC2	n	u	u	x	39.8µM	x
Cc1ccc(-c2nc3ncccn3c2Nc2ccc3c(c2)OCCO3)cc1	u	u	45µM	n	u	x
CCOc1ccc2nc(/N=C/c3c(C)[nH]n(-c4ccccc4)c3=O)sc2c1	u	n	25µM	n	n	n
Cc1ccc(CNC(=O)c2c(-c3ccccc3F)noc2C)o1	n	n	n	x	n	x
S=c1[nH]nc(C(c2ccccc2)C2CCCCC2)o1 (configuration not stated)	n	n	45µM	n	n	n
Clc1ccc(/C=N/c2c(-c3ccc(Cl)cc3)nc3n2CCS3)cc1	n	u	35µM	n	u	n
CCOC(=O)c1c(C)[nH]c(C(=O)OCC(=O)N(CC(C)C)c2c(N)n(Cc3ccccc3)c(=O)[nH]c2=O)c1C	n	n	16µM	n	n	n
CCOC(=O)c1cccc(NC(=O)CCNS(=O)(=O)c2ccc3c(c2)CCN3C(=O)CC)c1	n	n	n	n	n	n
Cc1c(C(=O)CN2CCN(c3ccccc3)CC2)c2ccccc2n1C	n	n	u	n	u	x
SMILES	HP1b chromo inh	JMJD2A Tudor inh	G9a block	PI5P4K alpha inh	BAZ2B block	L3MBTL1 inh
Cc1ccc(N2C(=O)C(Cc3ccc(O)cc3)NC2=S)cc1C (configuration not stated)	n	n	n	n	n	n
COc1cc(/C=C2\C(=O)N(CCC#N)N=C2C)ccc1OCC(=O)Nc1ccccc1	n	n	n	n	n	n
CCc1ccc(OCC(=O)Nc2cc(-c3nc4cc(C)ccc4o3)ccc2C)cc1	n	n	u	x	n	x
CCCC1=[N+](CC)CCn2c(C)ccc21	n	u	14µM	x	n	n
Cc1ccc(NC(=S)NCC2CCN(C(C)c3ccccc3)C2)cc1 (configuration not stated)	n	n	50.1µM	n	n	x
CS(=O)(=O)c1ccc(Cl)c(NC(=O)Cc2c(F)cccc2Cl)c1	n	n	n	n	n	n
O=C1CC(=C2c3ccccc3-c3ccccc32)C(=O)N1CCCCN1CCN(c2ccccc2)CC1	n	u	7.9µM	x	u	u
COc1ccc(/C=C(/NC(=O)c2ccccc2)C(=O)NC2CCS(=O)(=O)C2)cc1 (configuration not stated)	n	14.1µM	n	n	n	n
CNC(=S)N/N=C/c1ccc(-c2ccc(Cl)c([N+](=O)[O-])c2)o1	n	n	x	n	79µM	n
COc1cc2ccnc(C=O)c2cc1OC	x	x	x	n	x	x
CCc1n[nH]c(=S)n1/N=C/c1ccc(-c2ccc(Br)cc2)o1	n	n	x	n	x	x
N#C/C(C(=O)N1CCOCC1)=c1/s/c(=C\c2ccccn2)c(=O)n1-c1ccccc1	n	n	n	n	n	n
COc1cccc(NC(=O)C2CC(=O)N(c3ccc(Br)cc3)C2)c1 (configuration not stated)	n	n	n	x	n	x
O=C(O)[C@@H]1CN[C@@H](C(=O)O)C1	x	x	n	x	x	x
CCN1CCN(C(=O)Nc2cc(Cl)ccc2OC)CC1	n	n	50µM	n	n	n
Cc1ccc(NC(=O)Cc2n[nH]c(=S)n2C)cc1	n	8.91µM	u	n	n	x
Cc1[nH]c2ccccc2c1CC#N	n	n	n	n	n	n
O=C(Nc1ccc(N2CCOCC2)cc1)c1cc2c(s1)CCCC2	n	u	40µM	n	40µM	n
COc1ccccc1CCn1c(=O)c(-c2cccs2)nc2cncnc21	x	x	n[0.501 µM]	x	x	x
COc1ccc(-n2c(=O)c(C)nc3cnc(Oc4cccc(Cl)c4)nc32)cc1	x	x	n[12.7 µM]	x	x	x
O=C(CSc1ncc2c(n1)-c1ccccc1N(Cc1ccccc1)S2(=O)=O)Nc1ccccc1	n	n	n	x	n	x
COc1ccc(C(c2nnnn2Cc2ccc(F)cc2)N2CCN(c3ccc(OC)cc3)CC2)cc1 (configuration not stated)	u	u	31.6µM	n	u	u
CC(=O)Nc1nnc(-c2ccco2)o1	n	4µM	n	n	u	n
Cc1ccc(NC(=S)Nc2ccc3nc(-c4ccccn4)c(-c4ccccn4)nc3c2)cc1C	n	u	7.9µM	n	u	n
COC1=NC(=C(c2ccccc2)c2ccccc2)OC1=O	n	n	x	n	x	x
CCC(Sc1nnc(-c2ccc(OC)cc2)c(-c2ccc(OC)cc2)n1)C(=O)Nc1cccc(OC)c1 (configuration not stated)	n	n	u	x	n	x
O=C(Nc1cccc(O)c1)c1ccccc1[N+](=O)[O-]	n	n	n	n	n	n
